Our source for the sensor-assay potency score (higher = more potent) values is the OligoGym collection.
Note: reference of the scale not given here.

One experiment deals with EPHX1. Description: pooled miR-30 sensor sort-seq; sequence = guide strand. Particulars: shRNA.
For TTGTCCAGTAGAGCATGACGTT, the sensor-assay potency score (higher = more potent) was -1.4.

Sequence TTCAAAAACGTGCTCATCGCTC came in with a sensor-assay potency score (higher = more potent) of -0.238.

Sequence ATCAGCTTGTAAAAGATCCTGG returned a sensor-assay potency score (higher = more potent) of -0.191.

In turn, AAAACTCGTAGAAAGAGCCGGG yielded a sensor-assay potency score (higher = more potent) of 0.199.

For TTGGTCAGCAGGTCGTCCAGGG, the sensor-assay potency score (higher = more potent) was -0.558.

TAAAACTCGTAGAAAGAGCCGG gave a sensor-assay potency score (higher = more potent) of -0.339.

With TCATCTGACGTTTCCACCTTGA, the sensor-assay potency score (higher = more potent) is -0.126.

On to AAAGTTTCCTCTTTGTCCCGGG, for which the sensor-assay potency score (higher = more potent) turned out to be 0.0687.

With TCGTCCAGGGAGAACTTCCTTT, the sensor-assay potency score (higher = more potent) is -1.04.

AACTTCTCTAGAATATAGGCAG: the sensor-assay potency score (higher = more potent) was -0.342.

In the case of TCTCCTTGTAGAAGCGCTGGGA, the sensor-assay potency score (higher = more potent) is -0.317.

Turning to TTGTAAAAGATCCTGGCGGTGG, the sensor-assay potency score (higher = more potent) is -0.0602.

Take TTCTCCTTGTAGAAGCGCTGGG: the sensor-assay potency score (higher = more potent) is -0.596.

Consider TACTTGAACCTCACCCACTTTT, for which the sensor-assay potency score (higher = more potent) was -0.563.

TGGATCTCCTCATCTGACGTTT registered a sensor-assay potency score (higher = more potent) of -0.892.

In the case of TTCAATCTTAGTCTTGAAGTGA, the sensor-assay potency score (higher = more potent) was -0.0669.

In the case of TAGGAATAGGAGATGAGCTTTG, the sensor-assay potency score (higher = more potent) was -0.367.

TCTTAGTCTTGAAGTGAGGGTA came in with a sensor-assay potency score (higher = more potent) of 0.435.

Sequence TTGTCCCGGGAGATGAACCAGT displayed a sensor-assay potency score (higher = more potent) of -1.24.

Sequence TTGGAGTTGAAGCCATAGTGGA displayed a sensor-assay potency score (higher = more potent) of -0.99.

TCAATCTTAGTCTTGAAGTGAG returned a sensor-assay potency score (higher = more potent) of -0.441.

The target of another experiment is EPHX2. Described as above. Particulars: shRNA.
TTAGAGGACCTCTGAAACCAGA: the sensor-assay potency score (higher = more potent) is -0.75.

Sequence TCTCCTTACATAACACTTCCAT had a sensor-assay potency score (higher = more potent) of -0.551.

As to TTCAGCTCACACATCAGCTGGG, the sensor-assay potency score (higher = more potent) was determined as 0.39.

TATCAGGAAGTCAAAGTGCATC yielded a sensor-assay potency score (higher = more potent) of -1.33.

Turning to TCGCTTGCTCTGAAGAGGCTTT, the sensor-assay potency score (higher = more potent) was -0.734.

Take TTTATGGAGAAATTCTTGGGGA: the sensor-assay potency score (higher = more potent) was 0.378.

In turn, TGGTTCTTGGAAGTAGAGCTGG came in with a sensor-assay potency score (higher = more potent) of -0.725.

As to TCTCTCAGCACGGTCGTCCAGC, the sensor-assay potency score (higher = more potent) was -0.771.

TAGAACTGGATTTCCTCCTCAG registered a sensor-assay potency score (higher = more potent) of 0.253.

Take TTTCTGGCTGAAATCGCCTTGT: the sensor-assay potency score (higher = more potent) was -0.617.

The sequence TGCAATATTCTTCTATTTCGGG came in with a sensor-assay potency score (higher = more potent) of -0.612.

The sequence TTCTTGGAAGTAGAGCTGGTAA registered a sensor-assay potency score (higher = more potent) of -0.749.

Consider TTTCTGGAAAGCATCATTCAGA, for which the sensor-assay potency score (higher = more potent) was -0.533.

TTCTTTTATGGAGAAATTCTTG showed a sensor-assay potency score (higher = more potent) of -0.837.

As to TTGGATTGCAAGAGGTCGGCAG, the sensor-assay potency score (higher = more potent) was -0.532.

Sequence TTCCATGCAATATTCTTCTATT returned a sensor-assay potency score (higher = more potent) of -0.473.

In the case of AACTGCTGCACATAGAACTGGA, the sensor-assay potency score (higher = more potent) was -0.354.

Turning to TCCAAGAATACCAACTCTCGGG, the sensor-assay potency score (higher = more potent) was -1.01.

TTTGATACTCTCCAAAGGGGAC returned a sensor-assay potency score (higher = more potent) of -0.915.
